Records with an inconclusive call do not appear. Entries that show only a call come without a potency. Calls of active or inactive are those of the source. The call rests on the fitted dose curve; in most records, active means well fitted cell-killing curve with a large enough effect; inconclusive means small, poorly fitted or top-dose-only effect; inactive means flat fitted curve, though single readings scatter.
Columns and labels:
[1] = Cell Viability - LYMP2-006 (AID 978); further: nearly all actives have a fitted effect of over 60% in size
In short: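 Human lymphoblastoid cells, 2500 per well, were preincubated 5 hr at 37 C, then exposed to compounds for 24 hr at 37 C in complete medium. Viability was read as intracellular ATP by CellTiter-Glo luminescence; AC50 from Hill-equation fits of qHTS concentration-response data.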

[2] = Cell Viability - LYMP2-007 (AID 979);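 further: cells exposed to compound for 24 h before reading; nearly all actives have a fitted effect of over 60% in size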
In short: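 Acute toxicity is scored as a concentration-dependent fall in intracellular ATP in human lymphoblastoid cells treated 24 hr at 37 C, measured by luciferase luminescence; Hill-equation modelling yields AC50.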

[3] = Cell Viability - LYMP2-008 (AID 980); further: nearly all actives have a fitted effect of over 60% in size
In short: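 Acute cytotoxicity is scored as concentration-dependent loss of cellular ATP in a human lymphoblastoid line after 24 hr treatment at 37 C. ATP is quantified by luciferase luminescence.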

[4] = Cell Viability - LYMP2-012 (AID 982);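 further: cellular ATP by luciferase luminescence where a drop means cytotoxicity; cells exposed to compound for one day before reading; nearly all actives have a fitted effect of over 55% in size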
[5] = Cell Viability - LYMP2-014 (AID 983); further: nearly all actives have a fitted effect of over 50% in size
In short: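 Decrease in intracellular ATP after 24 hr treatment at 37 C, measured by luciferase luminescence, indicated cytotoxicity. Concentration-response data were fitted with the standard Hill equation to give AC50.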

[6] = Cell Viability - LYMP2-016 (AID 984); further: nearly all actives have a fitted effect of over 55% in size
In short: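 Human lymphoblastoid cells (LYMP2-016), 2500/well in complete medium, preincubated 5 hr at 37 C, then compound-treated 24 hr at 37 C. Intracellular ATP read by CellTiter-Glo luminescence after 30 min at room temperature; AC50 from Hill-equation concentration-response fits.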

[7] = Cell Viability - LYMP2-018 (AID 985);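 further: compound exposure lasted 24 hr at 37 °C; nearly all actives have a fitted effect of over 50% in size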
In short: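 Acute cytotoxicity is scored as a concentration-dependent drop in intracellular ATP after 24 hr exposure of the lymphoblastoid line in complete culture medium, measured by luciferase luminescence. Potency is expressed as AC50 from Hill modelling.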

[8] = Cell Viability - LYMP2-020 (AID 986); further: nearly all actives have a fitted effect of over 55% in size
In short: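 Acute cytotoxicity in a human lymphoblastoid line is scored as a concentration-dependent fall in cellular ATP after 24 hr at 37 C in complete medium. The positive control is tetraoctylammonium bromide, and potency is given as Hill-fit AC50.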

[9] = Cell Viability - LYMP2-022 (AID 987); further: nearly all actives have a fitted effect of over 55% in size
In short: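 Acute toxicity in a human lymphoblastoid line is scored as decreased intracellular ATP after 24 hr compound treatment at 37 C. ATP is measured by CellTiter-Glo luminescence; curves are fitted with the Hill equation to give AC50.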

[10] = Cell Viability - LYMP2-024 (AID 988); further: nearly all actives have a fitted effect of over 60% in size
In short: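 Acute toxicity is measured as concentration-dependent loss of intracellular ATP in a human lymphoblastoid line treated 24 hours at 37 C. Luciferase luminescence quantifies ATP; AC50 values come from standard Hill-equation modelling.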
Potency means the concentration at half of the fitted maximal effect.

Row | Structure (SMILES) | Potency [1] | Potency [2] | Potency [3] | Potency [4] | Potency [5] | Potency [6] | Potency [7] | Potency [8] | Potency [9] | Potency [10]
1 | O=C(N[C@H](CO)[C@H](O)c1ccc([N+](=O)[O-])cc1)C(Cl)Cl | inactive | inactive | inactive | inactive | inactive | inactive | inactive | inactive | inactive | inactive
2 | CC(=O)[C@H]1CC[C@H]2[C@@H]3CCC4=CC(=O)CC[C@]4(C)[C@H]3CC[C@]12C | inactive | – | – | – | – | – | – | – | – | –
3 | COc1ccc2cc3[n+](cc2c1OC)CCc1cc2c(cc1-3)OCO2 | – | – | – | – | – | – | – | – | 31.6 µM (active) | 39.8 µM (active)
4 | N=C(N)c1ccc(OCCCCCOc2ccc(C(=N)N)cc2)cc1 | – | 39.8 µM (active) | – | – | – | – | – | – | 39.8 µM (active) | –
5 | CC1=NN(c2ccccc2)C(=O)C1 | inactive | inactive | inactive | inactive | inactive | inactive | inactive | inactive | inactive | inactive
6 | Cc1ncc([N+](=O)[O-])n1CCO | inactive | inactive | inactive | inactive | inactive | inactive | inactive | inactive | inactive | inactive
7 | Cc1noc(NS(=O)(=O)c2ccc(N)cc2)c1C | inactive | inactive | inactive | inactive | inactive | inactive | inactive | inactive | inactive | inactive
8 | Cc1cc(NS(=O)(=O)c2ccc(N)cc2)no1 | inactive | inactive | inactive | inactive | inactive | inactive | inactive | inactive | inactive | inactive
9 | NC(N)=NC(N)=NCCc1ccccc1 | inactive | inactive | inactive | inactive | inactive | inactive | inactive | – | inactive | inactive
10 | CCc1cc(C(N)=S)ccn1 | inactive | inactive | inactive | inactive | inactive | inactive | inactive | inactive | inactive | inactive
11 | Cc1nnc(NS(=O)(=O)c2ccc(N)cc2)s1 | inactive | inactive | inactive | inactive | inactive | inactive | inactive | inactive | inactive | inactive
12 | Cc1ccnc2c1NC(=O)c1cccnc1N2C1CC1 | inactive | inactive | inactive | inactive | inactive | inactive | inactive | inactive | inactive | inactive
13 | C[C@]12C=CC(=O)C=C1CC[C@@H]1[C@@H]2C(=O)C[C@@]2(C)[C@H]1CC[C@]2(O)C(=O)CO | inactive | inactive | inactive | inactive | inactive | inactive | inactive | inactive | inactive | inactive
14 | CN(C)c1ccc(C(=C2C=CC(=[N+](C)C)C=C2)c2ccc(N(C)C)cc2)cc1 | 3.16 µM (active) | 2.51 µM (active) | 2 µM (active) | 1 µM (active) | 2 µM (active) | 2 µM (active) | 2 µM (active) | 2 µM (active) | 0.794 µM (active) | 2 µM (active)
15 | O=C(O)c1cc(=O)[nH]c(=O)[nH]1 | inactive | inactive | inactive | inactive | inactive | inactive | inactive | inactive | inactive | inactive
16 | NNC(=O)c1ccncc1 | inactive | inactive | inactive | inactive | inactive | inactive | inactive | inactive | inactive | inactive
17 | CC[C@H](C)C(=O)O[C@H]1C[C@@H](C)C=C2C=C[C@H](C)[C@H](CC[C@@H]3C[C@@H](O)CC(=O)O3)[C@H]21 | – | inactive | inactive | inactive | inactive | inactive | inactive | – | inactive | inactive
